# Pf growth 48h: inhibits P. falciparum growth in the first generation, 48 h. P. falciparum luciferase growth in erythrocytes, 48 h. Potency, µM (highest dose often 28.7 µM), inactives show at the highest dose activity change, negative = inhibition, most hits filed as inhibitors. actives 5.9% (n = 310,000). AID 504832; note: potency is the fitted concentration of half-maximal effect; % is set by controls: 0 for no effect and ±100 for the full control effect
#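 In quantitative HTS format, infected erythrocytes bearing luciferase-reporter parasites were treated for a single generation at 37 C. Luminescence after adding detection reagent served as the growth measure.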
# Pf growth 96h: P. falciparum growth inhibition at 96 hours; Potency, µM (titrated, usually from 28.7 µM), inactives show at the highest dose activity change, negative = inhibition, actives largely listed as inhibitors; P. falciparum luciferase reporter growth, 96 h; AID 504834; actives 6.9% (n = 320,000); note: potency is the fitted concentration of half-maximal effect; % is set by controls: 0 for no effect and ±100 for the full control effect
#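 P. falciparum expressing integrated firefly luciferase grown in erythrocytes (2% hematocrit, 0.05% parasitemia final) with compounds for 96 hours at 37 C, 5% CO2. Growth inhibition read as loss of luminescence after adding luciferase detection reagent.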
# Shiga toxin inh: blocks Shiga toxin action in Vero cells | Vero cells, Shiga toxin protein synthesis inhibition reporter | inhibition, % at 38.7 µM | actives 9.2% (n = 290,000) | AID 2315; in the data active = inhibition mostly above about 28%, no sharp cut-off; inactive = mostly below about 43%; note: 0% is about no effect
# MARV entry inh: blocks Marburg virus binding to or entry into cells. Marburg virus pseudotyped entry inhibition, cell reporter. Potency, µM (series often up to 37.8 µM), without a hit: at the top dose activity change, negative = inhibition, actives largely listed as inhibitors. actives 1.8% (n = 300,000). AID 540276; calls by dose curve; tested in HEK293 cells; note: potency is the fitted concentration of half-maximal effect; % is set by controls: 0 for no effect and ±100 for the full control effect
# Cycloheximide cs: counter-screen for Shiga toxin inhibitors: cycloheximide protein synthesis inhibition; cell reporter, cycloheximide protein synthesis inhibition counterscreen; AID 2314; actives 12% (n = 300,000); max response, %; in the data active = max response mostly above about 13%, no sharp cut-off; inactive = mostly below about 14%; note: read at 38.3 µM for the half of the compounds with a filed dose; 0% is about no effect
# LASV entry inh: blocks Lassa virus binding to or entry into cells; Lassa virus pseudotype entry inhibition, cell reporter; Potency, µM (doses to about 37.9 µM), inactives show at the highest dose activity change, negative = inhibition, actives largely listed as inhibitors; actives 1.2% (n = 300,000); calls by dose curve; tested in HEK293 cells; note: potency is the fitted concentration of half-maximal effect; % is set by controls: 0 for no effect and ±100 for the full control effect; nearly all actives have a fitted effect of over 50% in size
# An asterisk follows results filed as active; ? = inconclusive; / = not tested or not shown; [ ] = remark or other dose. Rows were chosen to be rich in hits. Some 19% of all compounds tested hit in one or more screens of this group. Unless noted, calls come from the whole dose curve; as a rule, active = well fitted inhibition curve with a large enough effect; inconclusive = small, poorly fitted or top-dose-only effect, or another doubt; inactive = no such curve, though single readings can be large or run the other way.
SMILES,Pf growth 48h,Pf growth 96h,Shiga toxin inh,MARV entry inh,Cycloheximide cs,LASV entry inh
CCCCCCc1ccc(N2C[C@H](C)[C@@H](CC(=O)NCc3ccccc3)C2=O)cc1,?,?,-1.4,/,8.5*,/
CCN(Cc1ccccc1)C(c1ccc(C)cc1)c1nnnn1C(C)(C)C (centres undefined),/,8.28µM*,-16.2,1.9%,-1.1,-9.9%
Cc1cc(C(=O)COC(=O)c2ccc(Br)o2)c(C)n1C,-15.3%,23.2%,58.1*,5.0%[46.1 µM],40.4*,3.8%
COc1ccc(C(=O)c2c3ccc(C(F)(F)F)cc3[n+]([O-])n2CCCN)cc1,11.7µM*,?,/,/,/,/
O=c1[nH]c2ccccc2n1Cc1ccccc1,6.1%,-16.6%,-10.3,/,-3.6,/
Cc1ccc(S(=O)(=O)N2CN(CC3CCCO3)c3nc4ccccc4nc32)c(C)c1 (centres undefined),-15.6%,?,-6.5,/,-10.1,/
C1CCC(NC2=NCCC2)CC1,-2.2%,-6.4%,-3.4,5.1%,-2.7,1.7%
C=C(C)CN(CC)C(=O)CSc1ccc(S(=O)(=O)N2CCN(Cc3ccccc3)CC2)cn1,?,8.28µM*,/,-22.7%,/,?
Cc1ccc2nc(C(O)C(O)c3nc4ccc(C)cc4[nH]3)[nH]c2c1 (centres undefined),-104.0%,/,122.0*,-30.9%,45.7*,-28.9%
COC(=O)c1ccc(NS(=O)(=O)NC(=O)c2c[nH]c3ccccc23)cc1,-17.2%,?,20.1,/,13.4,/
CCC(NC(=O)c1ccccc1NC(=O)c1ccco1)C(=O)NC1CCCCC1 (centres undefined),?,?,-17.2,-9.8%,22.5*,8.8%
CC(=O)c1ccc(NC(=S)NC(=O)/C=C/c2ccco2)cc1,62.6%,-24.6%,/,/,27.3*,/
O=C1CC(c2ccco2)CC2=C1C=Nc1ccccc1N2 (centres undefined),0.5%,/,19.1,-15.5%,21.0,?
CCCC1CCC(=NNC(=O)OC(C)(C)C)CC1 (centres undefined),26.0%,95.0%,61.2,3.0%,31.2*,/
N#Cc1cc(N)ccc1-n1cccc1,40.3%,21.5%,-5.7,/,-0.8,/
OC(c1ccccc1)c1nc2ccccc2[nH]1 (centres undefined),12.6%,-10.9%,/,26.4%,-1.1,21.5%
CCOC(=O)c1c(NC(=O)COC(=O)Cn2c(C)nc3ccccc32)sc2c1CCCC2,-6.4%,45.6%,-16.3,11.1%,-2.7,5.2%
COc1cc(-c2ccccc2)[nH]c(=S)n1,35.0%,7.38µM*,/,/,/,/
COc1ccc(/C(C)=N/NC(=O)CNC(=O)/C=C\c2ccccc2OC)c(OC)c1,?,-13.2%,31.4*,/,14.0*,/
COCC(=O)Nc1nc2ccccc2s1,46.9%,31.6%,50.0*,-0.5%,29.5*,-6.5%
c1ccc2sc(NC3=NCN(C4CCCCC4)CN3)nc2c1,?,-14.8%,10.5,-3.3%,-2.5,?
C#CCOc1c(Br)cc(/C=N\NC(=O)CN2CCOCC2)cc1OCC,/,-23.0%,-8.5,-14.7%,0.8,3.8%
Nc1ccc2c(c1)OC1(CCCC1)O2,36.7%,4.15µM*,99.0*,?,47.5*,15.8µM*
Cc1ccc(N(CC(=O)NC2CCCCC2C)S(=O)(=O)c2c(C)noc2C)cc1 (centres undefined),?,9.28µM*,-6.4,/,1.4,/
Cc1cc(C(=O)CSc2nc(N)cc(=O)[nH]2)c(C)n1-c1ccc(OC(F)F)cc1,-9.5%,-16.5%,-13.1,?,-0.2,?
SMILES,Pf growth 48h,Pf growth 96h,Shiga toxin inh,MARV entry inh,Cycloheximide cs,LASV entry inh
FC(F)(F)c1ccc(-c2noc(-c3ccccc3Br)n2)cc1,/,/,/,/,/,14.7%[46.1 µM]
CC(C)COCc1ccc(O)c2ncccc12,?,8.2%,-3.8,?,-3.4,?
COc1cccc2cc(C(=O)NCCC3=CCCCC3)c(=O)oc12,7.7%,?,10.9,-14.4%[46.1 µM],9.4,-8.2%
COc1ccc(N(CC(=O)NCc2ccc(Cl)cc2)S(=O)(=O)c2c(C)noc2C)cc1,?,8.28µM*,-1.8,/,-3.7,/
CCCCCCNC1=NCCS1,?,-10.5%,-14.5,/,-2.6,/
CCOC(=O)C(=Cc1ccc(-n2cncn2)cc1)C(=O)OCC,?,?,-18.7,?,-3.4,11.2µM*
Cc1ccc(C(=O)NCC(=O)OCC(=O)NC2CCCC(C)C2C)s1 (centres undefined),5.2%,21.3%,-9.2,24.3%[46.1 µM],-2.3,18.6%
Cc1cccc(C)c1OCC(=O)Nc1c(C)nn(C)c1C,5.7%,-9.7%,-9.8,/,-2.9,/
O=C1CCN(Cc2ccccc2)S(=O)(=O)c2ccccc21,?,?,9.4,/,-3.3,/
O=C(N/N=C\c1cccc(Cl)c1)c1ccc(Cn2cc(Br)c([N+](=O)[O-])n2)o1,?,?,24.2*,?,8.5,?
COc1ccccc1-c1cc(C(F)(F)F)nc(S(=O)(=O)CCCC(=O)NC(C)C)n1,-8.4%,12.6%,-11.4,?,-3.2,?
CCCNC(=O)c1cc2cc([N+](=O)[O-])ccc2s1,17.4%,27.4%,-4.4,-2.9%[46.1 µM],1.1,-3.4%[46.1 µM]
COc1cccc(/C=C2\N=C(C3CCCCC3)OC2=O)c1OC,12.1%,?,13.4,?,52.5*,?
CCC(NC(=O)c1ccccc1NC(=O)c1ccco1)C(=O)O (centres undefined),3.8%,0.3%,-21.6,0.0%[46.1 µM],-3.9,22.6%
COc1ccc2nc(SC(C(=O)c3ccccc3)c3ccccc3)nc(C)c2c1 (centres undefined),?,13.1µM*,-5.2,?,1.4,?
Clc1ccc2nc(CSCc3ccccc3)cn2c1,300.6%,294.1%,98.5*,-10.1%[46.1 µM],48.8*,-15.3%[46.1 µM]
COc1ccc(CC(=O)N/N=C(\C)CC(=O)Nc2cccc(F)c2)cc1,28.3%,22.4%,-12.7,4.2%[46.1 µM],-4.5,-15.9%[46.1 µM]
O=C1c2ccsc2SCCN1Cc1c(F)cccc1Cl,/,?,31.7,/,1.9,/
COc1ccc(-c2[nH]c(-c3ccc4c(c3)OCO4)nc2-c2ccccc2)cc1,?,?,-12.9,-86.8%,6.5,?
CCCn1cc(CN2CCC(Cc3ccccc3)(C(=O)OCC)CC2)c(C)n1,0.0%,10.4µM*,10.2,?,-2.3,?
